The record followed here is PubChem BioAssay.

This assay in a line: probe aDKK1 binding to arrayed compounds – biochemical, biotinylated probe, 635/667 nm fluorescence, primary screen (AID 1099).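 Further: score merges 667nm spot fluorescence with signal to noise across triplicate slides; reference of the scale not given here.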 The conditions noted are these: small-molecule microarray, higher = more signal.
Consider `COCCOC(=O)N1C(=O)[C@@]2(c3cc(C#CCCO)ccc31)[C@H](C(=O)N1CCCCCCC1)[C@H]1C(=O)O[C@H](c3ccccc3)[C@H](c3ccccc3)N1[C@@H]2c1ccc(OCCO)cc1`, for which the composite z-score was 2.52. In turn, `C=CC[C@@]12N=C(c3ccc(OCCCO)cc3)O[C@@H]1c1ccccc1N(C)C2=O` displayed a composite z-score of 0.178. Molecule `O=C1C2C=CC(C(O)Cc3ccccc3)N(n3cnnc3)C2C(=O)N1Cc1ccccc1` (stereo not given) came in with a composite z-score of 0.73. `CCN(CC)c1ccc(N2CC=CC34O[C@@H]5C=CCCOC(=O)C5[C@H]3C(=O)N(CCCCCCO)[C@@H]4C2=O)cc1` (stereo not given in full) gave a composite z-score of -0.0776. On to `O=C1c2ccccc2[C@](Cc2ccccc2I)(C(=O)NCCN2CCOCC2)[C@H](c2ccc(CO)cc2)N1C1CCCCC1`, for which the composite z-score is 1.04. In turn, `[N-]=[N+]=Nc1ccccc1[C@@H]1OC(c2ccc(OCCCO)cc2)=N[C@]1(CCS(=O)(=O)c1ccccc1)C(N)=O` registered a composite z-score of 0.708. Regarding `CN(C)C(=O)[C@@]1(CCS(=O)(=O)c2ccccc2)COC(c2ccc(OCCCO)cc2)=N1`, the composite z-score amounted to 0.476. The result for `CC(C)C[C@@H]1NC(=O)[C@@H]2C[C@H](C(=O)O)[C@H](c3cccc(OCCO)c3)N2C1=O` reads -0.212; that for `CCOC(=O)C[C@H]1[C@H](OC(=O)c2ccc(-c3ccccc3)cc2)[C@@H](NC(=O)Cc2ccc(OC)cc2)c2cc(OCCCO)ccc2N1C(=O)c1ccccc1`, 0.18; that for `C=C(CCCC)/C(=C/C[C@H](OC(C)=O)c1ccccc1OCCO)c1cc(C(=O)OC)ccc1OC`, -0.231. In turn, `C=CCC(OC(C)=O)[C@@H]1[C@@H](N(Cc2ccc(-c3ccccc3)cc2)C(=O)c2cccc3ccccc23)c2cc(OCCCO)ccc2N1C(=O)c1ccc(-c2ccccc2)cc1` (stereo not given in full) registered a composite z-score of 0.4. For `Cc1ccc(S[C@]2(C(=O)NCCCN(C)C)CC(=O)N(Cc3cc(C(F)(F)F)cc(C(F)(F)F)c3)[C@@H]2c2ccc(CO)cc2I)cc1` the value was 0.703. Turning to `CCC[C@@H]1C[C@@]1(CCC)[C@@H](NC(=O)c1ccccc1)c1cccc(Cl)c1`, the composite z-score was 2. `COc1ccccc1CN1C(=O)c2ccccc2[C@@]2(Cc3ccccc3N(CC(C)C)C2=O)[C@@H]1c1ccc(CO)cc1` displayed a composite z-score of -0.266. For `Cc1ccc(N2C(=O)c3ccccc3[C@@H](C(=O)NC3CC3)[C@@H]2c2ccc(CO)cc2)nc1` the value was -0.201; for `C=C[C@H](CO[Si](CC)(CC)CC)N(Cc1ccc(OC(C)=O)c(OC)c1)S(=O)(=O)c1ccc(Br)cc1`, 0.964; for `O=C1NC(=O)C2C1C=CC(C(O)c1cc(C(F)(F)F)cc(C(F)(F)F)c1)N2Nc1ccccn1` (stereo not given), -0.0616.

`C[N+](C)(C)CCCC[C@@H]1NC(=O)[C@H]2C[C@@H](C(=O)NCCCCCCNC(=O)CS)[C@@H](c3cccc(OCCO)c3)N2C1=O` came in with a composite z-score of -0.0575. For `CC(C)NC(=O)[C@@H]1c2ccccc2C(=O)N(C2Cc3ccccc3C2)[C@H]1c1ccc(CO)cc1` the value was 0.172; for `C=C(CC1([C@@H](NP(=O)(c2ccccc2)c2ccccc2)[C@H]2C[C@@H]2CCCC)CC1)c1ccccc1`, 0.786.

`CCOC(=O)C[C@H]1[C@H](OC(=O)c2ccc(C(=O)c3ccccc3)cc2)[C@@H](NC(=O)c2ccc3ccccc3n2)c2cc(OCCCO)ccc2N1C(=O)c1ccccc1` displayed a composite z-score of 0.177.

Turning to `O=C1C[C@@](C(=O)NCCN2CCOCC2)(c2ccc([N+](=O)[O-])cc2)[C@@H](c2ccc(CO)cc2)N1CC12CC3CC(CC(C3)C1)C2`, the composite z-score was found to be 0.104.

Regarding `CC(C)=CCN[C@H](CO)c1ccccc1`, the composite z-score was -0.274.

`COC(=O)[C@@]1(Cc2ccc(OC)cc2)[C@H]2c3cc(C(=O)N(C)C)n(C)c3C[C@H]2CN1C(=O)c1ccccc1` showed a composite z-score of 0.928.

Molecule `CN1C(=O)C2C=CC(C(O)c3ccc([N+](=O)[O-])cc3)N(N3CCCCC3)C2C1=O` (stereo not given) showed a composite z-score of 0.193. For `CC(=O)n1cc(C(O)C2C=CC3C(=O)N(c4ccccc4)C(=O)C3N2Nc2ccc([N+](=O)[O-])cc2)c2ccccc21` (stereo not given) the value was 0.929; for `O=C(c1ccccc1)N1Cc2ccccc2C[C@@]2(COC(c3ccc(OCCCO)cc3)=N2)C1=O`, 0.298. The result for `O=C(c1ccccc1)N1C(=O)[C@]2(COC(c3ccc(OCCCO)cc3)=N2)Cc2ccccc21` reads 0.688. Consider `CCCC[C@@H]1C[C@H]1[C@@H](NC(=O)c1ccccc1)c1ccc(C(=O)OC)cc1`, for which the composite z-score was determined as 0.393. For `COc1cc2c(cc1O)C(C1CC1)N(Cc1sc3ccccc3c1Cl)CC2` (stereo not given) the value was 0.147; for `O=C1N(Cc2ccccc2)c2ccccc2[C@@H]2OC(c3ccc(OCCCO)cc3)=N[C@]12CCS(=O)(=O)c1ccccc1`, 0.562; for `CO[C@H]1O[C@H](CO)[C@@H](OC(=O)Nc2cccc(F)c2)[C@H](OC(=O)Nc2ccccc2)[C@@H]1OC(=O)Nc1ccccc1`, 0.433. For the molecule `COc1ccc(CCNC(=O)[C@@]2(Sc3ccc(C)cc3)CC(=O)N(C(C)C)[C@@H]2c2ccc(CO)cc2I)cc1`, the composite z-score was determined as 0.187. For `Cc1ccc(S[C@]2(C(=O)NCCCN(C)C)CC(=O)N(Cc3cc(C(F)(F)F)cc(C(F)(F)F)c3)[C@@H]2c2ccc(CO)cc2)cc1` the value was -0.214. Turning to `CC(C)NC(=O)[C@@]1(c2ccc([N+](=O)[O-])cc2)CC(=O)N(C2CCCCC2)[C@@H]1c1ccc(CO)cc1I`, the composite z-score is 0.719.
